Source: PubChem
A selection: hits, their analogues and other compounds. The true share with any hit is near 6.7%.
Pf Dd2 growth: P. falciparum Dd2 growth inhibition. activity change, % at 10 µM. 2.3% of 94,000 active. SYBR Green, 72 h; stronger effect = lower value; in the data active means activity change below about -80%; inconclusive means no clear call, values can overlap the other calls
C diff HTS: inhibitors of Clostridium difficile growth; Clostridium difficile clinical isolate growth, OD600, 24 h; stronger effect = lower value; 0.25% of 86,000 active; growth activity, negative = inhibition, % at 16 µg/mL (by protocol);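 active means mean growth activity at or below -80% and every replicate also at or below -80%; inconclusive means mean at or below -80% but some replicate above -80%; inactive means mean growth activity above -80%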
T cruzi growth-1: blocks T. cruzi growth in NIH3T3 culture; T. cruzi beta-gal in NIH3T3, GalScreen luminescence, 90 h; 5.9% of 77,000 active; inhibition, % at 8.34 µM;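 active means mean inhibition above about 93%, with at least 55% of replicates each passing it, limit read from the data, passing the limit was not always enough; inconclusive means only one of those two conditions holds; inactive means neither condition holds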
T cruzi growth-2: inhibitors of T. cruzi proliferation. shares compounds with T cruzi growth-1. T. cruzi beta-gal in NIH3T3, GalScreen luminescence, 90 h. inhibition, % at 8.35 µM. 72% of 5,600 active. AID 651739;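 active means mean replicate inhibition above about 95% and at least 55% of replicates individually reaching it, limit read from the data; inconclusive means only one of the two criteria is met; inactive means neither criterion is met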
T cruzi growth-3: blocks T. cruzi growth in NIH3T3 host cells. shares compounds with T cruzi growth-1. T. cruzi beta-gal in NIH3T3, GalScreen luminescence, 90 h. inhibition, % at 2.09 µM. 21% of 5,600 active. AID 651740;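 active means mean inhibition above about 95%, with at least 55% of replicates also reaching it, limit read from the data; inconclusive means meets just one of the two conditions; inactive means meets neither condition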
NIH3T3 tox: kills mouse NIH/3T3 fibroblasts; AID 651742; NIH/3T3 viability, CellTiter-Glo ATP luminescence, 90 h; shares compounds with T cruzi growth-1; cytotoxicity (signal decrease), % at 8.35 µM; 14% of 5,600 active;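 active means mean signal decrease across replicates above about 35% based on untreated-well scatter, with enough replicates individually passing, limit read from the data; inconclusive means no rule stated though some were filed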
3T3 cytotox 2: kills mouse NIH/3T3 fibroblasts; 56% of 5,600 active; AID 651744; shares compounds with T cruzi growth-1; NIH/3T3 viability, CellTiter-Glo ATP luminescence, 90 h; inhibition, % at 24.9 µM;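 active means mean loss of cell viability signal at or above a set limit, and enough replicates individually reaching it; inconclusive means meets only the mean limit or only the replicate share; inactive means meets neither condition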
Each line names hits and unclear results; the compound was inactive in the other large screens (follow-up assays come after a bar, where shown); ! = not active in a repeat.

C[C@H](CO)N1C[C@H](C)[C@@H](CN(C)Cc2ccc(C(F)(F)F)cc2)Oc2ccc(NS(=O)(=O)c3ccc(Cl)cc3)cc2C1=O	none
CCC(=O)N1CCCCN2[C@H](CO)[C@H](c3ccc(-c4cccc(C#N)c4)cc3)[C@@H]2C1	none
O=C(C[C@H]1C[C@@H]2c3cc(NC(=O)Nc4ccc(C(F)(F)F)cc4)ccc3O[C@@H]2[C@@H](CO)O1)NCc1ccc(Cl)cc1	none (no result: C diff HTS)
CCCNC(=O)[C@H]1[C@H](CO)[C@H]2Cn3c(ccc(-c4ccncc4)c3=O)[C@@H]1N2CC1CC1	none
CN1[C@@H]2c3ccc(-c4ccccc4)c(=O)n3C[C@@H]2[C@@H](CO)[C@@H]1C(=O)Nc1ccccc1	T cruzi growth-1 101 | T cruzi growth-2 inactive | T cruzi growth-3 inactive | NIH3T3 tox inactive | 3T3 cytotox 2 inactive
COCC(=O)N1CC[C@@H]2[C@@H](CO)N(C)c3ccc(-c4ccc(F)cc4)cc3[C@@H]21	none
C[C@@H]1CCCCO[C@@H](CN(C)S(=O)(=O)c2cccs2)[C@@H](C)CN([C@H](C)CO)C(=O)c2cc(NS(=O)(=O)c3ccc(F)cc3)ccc2O1	none (no result: Pf Dd2 growth)
CCc1cnc(N2[C@H](C#N)[C@@H](c3ccc(C#Cc4ccccc4F)cc3)[C@H]2CO)s1	T cruzi growth-1 111 | T cruzi growth-2 103 | T cruzi growth-3 101 | NIH3T3 tox inactive | 3T3 cytotox 2 28
COCC(=O)N1CC2(C1)CN(C(=O)Nc1ccccc1F)[C@@H](CO)c1c2c2ccc(OC)cc2n1C	none (no result: T cruzi growth-1)
COc1cccc(NC(=O)N(C)C[C@H]2Oc3cc(-c4ccccc4OC)ccc3S(=O)(=O)N([C@H](C)CO)C[C@H]2C)c1	none (no result: T cruzi growth-1)
OC[C@@H]1[C@@H](c2ccc(C#CC3(O)CCCC3)cc2)[C@@H]2CN(Cc3ccccc3F)CCCCN12	none
Cc1ccccc1-c1ccc([C@H]2[C@@H](CO)N3CCCCN(C(=O)NC4CCCC4)C[C@H]23)cc1	T cruzi growth-1 115.1 | T cruzi growth-2 107.8 | T cruzi growth-3 99.2 | NIH3T3 tox inactive | 3T3 cytotox 2 105.8
C[C@@H]1CCCCO[C@@H](CN(C)S(=O)(=O)c2ccc(F)cc2)[C@H](C)CN([C@@H](C)CO)C(=O)c2cc(NS(=O)(=O)c3ccccc3)ccc2O1	none
CO[C@H](CN(C)S(=O)(=O)c1ccc(Cl)cc1)[C@@H](C)CN(C(=O)Nc1ccccc1F)[C@@H](C)CO	none (no result: C diff HTS)
C[C@@H]1CN([C@H](C)CO)S(=O)(=O)c2ccc(-c3ccc(F)cc3)cc2O[C@@H]1CN(C)C(=O)C1CCCCC1	T cruzi growth-1 108 | T cruzi growth-2 103 | T cruzi growth-3 inactive | NIH3T3 tox inactive | 3T3 cytotox 2 102
C[C@H](CO)N1C[C@H](C)[C@@H](CN(C)Cc2ccccc2)Oc2ncc(/C=C/c3ccccc3)cc2C1=O	none
C[C@@H]1CN([C@@H](C)CO)C(=O)c2cc(NC(=O)Cc3ccccc3)ccc2O[C@H]1CN(C)Cc1ccc(C(=O)Nc2ccccc2N)cc1	none
C[C@@H]1CN([C@@H](C)CO)C(=O)c2cc(NS(=O)(=O)c3cn(C)cn3)ccc2O[C@@H]1CN(C)S(=O)(=O)c1cccs1	none (no result: C diff HTS)
CC=Cc1ccc2n(c1=O)C[C@@H]1[C@@H](CO)[C@H](C(=O)NCC3CC3)[C@H]2N1S(=O)(=O)c1cn(C)cn1 (mixture of isomers)	none
Cc1ccc(S(=O)(=O)N(C)C[C@@H]2Oc3ncc(C#CCC(C)C)cc3C(=O)N([C@H](C)CO)C[C@@H]2C)cc1	T cruzi growth-1 105 | T cruzi growth-2 105 | T cruzi growth-3 inactive | NIH3T3 tox inactive | 3T3 cytotox 2 64
C[C@H](CO)N1C[C@H](C)[C@H](CN(C)Cc2cccnc2)Oc2cc(Br)ccc2S1(=O)=O	none (no result: T cruzi growth-1)
Cc1ccc(-c2ccc3c(c2)O[C@H](CN(C)C(=O)C2CCCCC2)[C@@H](C)CN([C@H](C)CO)S3(=O)=O)cc1	T cruzi growth-1 112 (no result: C diff HTS) | T cruzi growth-2 108 | T cruzi growth-3 103 | NIH3T3 tox inactive | 3T3 cytotox 2 94
CC(=O)N1[C@@H]2c3ccc(C4=CCCCC4)c(=O)n3C[C@@H]2[C@@H](CO)[C@@H]1C(=O)N1CCCCC1	none
O=C(Nc1ccc(F)cc1)N[C@H]1CC[C@@H](CC(=O)N2CCOCC2)O[C@H]1CO	none (no result: C diff HTS)
CC(C)NC(=O)N[C@H]1CC[C@@H](CCNC(=O)C2CCOCC2)O[C@@H]1CO	none (no result: C diff HTS)
C[C@H](CO)N1C[C@H](C)[C@H](CN(C)S(=O)(=O)c2cn(C)cn2)Oc2ccc(NC(=O)Nc3ccccc3)cc2C1=O	none
OC[C@@H]1[C@H](c2ccc(-c3ccc(F)cc3)cc2)[C@H]2CN(CCC(F)(F)F)CCCCN12	none
O=C(Nc1ccccc1F)N1CCCCN2[C@H](CO)[C@@H](c3ccc(C4=CCCCC4)cc3)[C@H]2C1	T cruzi growth-1 103 | T cruzi growth-2 111 | T cruzi growth-3 inactive | NIH3T3 tox 39 | 3T3 cytotox 2 107
COc1ccc2c3c(n(C)c2c1)[C@H](CO)N(C(=O)Nc1cccc(F)c1)CC31CCN(C)CC1	none (no result: C diff HTS, T cruzi growth-1)
N#C[C@H]1[C@@H](c2ccc(C#Cc3ccc(F)cc3)cc2)[C@H](CO)N1C(=O)C1CCCC1	none
O=C(NCC1CC1)[C@H]1[C@H](CO)[C@H]2Cn3c(ccc(C4=CCCCC4)c3=O)[C@H]2N1Cc1ccccc1F	T cruzi growth-1 98.9 | T cruzi growth-2 inactive | T cruzi growth-3 inactive | NIH3T3 tox inactive | 3T3 cytotox 2 66.0
C[C@H]1CN([C@@H](C)CO)C(=O)c2c(c3ccccc3n2C)-c2ccccc2CO[C@@H]1CN(C)S(=O)(=O)c1ccccc1	none (no result: C diff HTS)
C[C@@H]1CN([C@@H](C)CO)C(=O)c2cc(NS(=O)(=O)c3ccc(F)cc3)ccc2O[C@@H](C)CCCCO[C@@H]1CN(C)S(=O)(=O)c1cccs1	T cruzi growth-1 97 (no result: Pf Dd2 growth) | T cruzi growth-2 108 | T cruzi growth-3 inactive | NIH3T3 tox inactive | 3T3 cytotox 2 inactive
COCC(=O)N1CCC2(CC1)CN(C(=O)NC1CCCC1)[C@H](CO)c1c2c2ccc(OC)cc2n1C	none (no result: T cruzi growth-1)
C/C=C/c1ccc([C@H]2[C@@H](CO)N(CC3CC3)[C@H]2CNS(C)(=O)=O)cc1	none
CO[C@@H]1CN(C)C(=O)c2cc(NC(=O)c3ccccc3F)ccc2OC[C@@H](C)N(C)C[C@@H]1C	none (no result: C diff HTS)
COc1ccc(CN(C)C[C@@H]2OCCCC[C@@H](C)Oc3ccc(NS(=O)(=O)c4cn(C)cn4)cc3C(=O)N([C@H](C)CO)C[C@@H]2C)cc1	none
O=C(N[C@@H]1CC[C@H](CCNC(=O)C2CCOCC2)O[C@H]1CO)c1ccncc1	none (no result: C diff HTS)
C[C@H]1CCCCO[C@H](CN(C)C)[C@@H](C)CN([C@@H](C)CO)C(=O)c2cc(NS(=O)(=O)c3ccccc3)ccc2O1	none (no result: Pf Dd2 growth)
